Experimental data taken from PubChem BioAssay (Tox21).
Several values for one entry are separate records, joined by “and”; a condition that tells them apart may be missing. Identical values can stand only once. Records with an inconclusive call do not appear. Some compounds were tested as several samples or in several runs, with calls that do not always agree. Activity calls are given as the source filed them. Unless noted, the call rests on the fitted dose curve; in most records, active means well fitted curve in the direction sought with a large enough effect in the repeat runs; inconclusive means weak or mixed curves; inactive means no such curve, though single readings can be large; an effect the other way counts as inactive or inconclusive.

Legend:
[1] = qHTS assay to identify small molecule agonists of the peroxisome proliferator-activated receptor delta (PPARd) signaling pathway - cell viability counter screen (AID 743211); further: nearly all actives have a fitted effect of over 55% in size; further: potency means the concentration at half of the fitted maximal effect
Method in brief: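 PPARd-bla HEK293H cells (UAS-beta-lactamase reporter) were treated with compounds for 17 h at 37 C. Viability was then read in the same wells by CellTiter-Glo luminescence after 30 min at room temperature.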

[2] = qHTS assay to identify small molecule antagonists of the peroxisome proliferator-activated receptor delta (PPARd) signaling pathway - cell viability counter screen (AID 743213); further: nearly all actives have a fitted effect of over 50% in size; further: potency means the concentration at half of the fitted maximal effect
Method in brief: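 In this counter screen, HEK293H cells carrying a UAS-beta-lactamase reporter are co-treated with test compounds and 300 nM L165041 (final) for 17 h at 37 C; cell viability is quantified by CellTiter-Glo luminescence.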

[3] = molecular target: Peroxisome proliferator-activated receptor delta (Homo sapiens) (UniProt Q03181); test: qHTS assay to identify small molecule antagonists of the peroxisome proliferator-activated receptor delta (PPARd) signaling pathway (AID 743215; active means well fitted inhibition curve with a large enough effect in the signal ratio in the repeat runs, not every such curve was filed as active; the % refers to the signal ratio;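 further: cells stimulated with agonist L165041 at 300 nM final during compound exposure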; further: potency means the concentration at half of the fitted maximal effect)
Method in brief: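 Antagonist-mode beta-lactamase reporter screen: HEK293H cells with UAS-bla under PPARd control, stimulated by 300 nM L165041 (final) alongside test compound for 17 h at 37 C, then FRET fluorescence after 2 h substrate incubation.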

[4] = qHTS assay to identify small molecule agonists of the farnesoid-X-receptor (FXR) signaling pathway - cell viability counter screen (AID 743218); further: nearly all actives have a fitted effect of over 45% in size; further: potency means the concentration at half of the fitted maximal effect
Method in brief: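 In GeneBLAzer FXR-UAS-bla HEK 293T cells, compounds act for 16 h at 37 C. Cell viability is then scored in the reporter wells by CellTiter-Glo, 30 min at RT, luminescence.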

[5] = qHTS assay to identify small molecule antagonists of the farnesoid-X-receptor (FXR) signaling pathway - cell viability counter screen (AID 743221; active means well fitted cell-killing curve with a large enough effect in the repeat runs, not every such curve was filed as active; further: nearly all actives have a fitted effect of over 50% in size; further: potency means the concentration at half of the fitted maximal effect)
Method in brief: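 FXR-UAS-bla HEK 293T cells were treated with test compounds plus chenodeoxycholic acid (50 uM final) for 16 h at 37 C. Cell viability in the same wells was then read as CellTiter-Glo luminescence after 30 min at room temperature.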

[6] = molecular target: Bile acid receptor (Homo sapiens) (UniProt Q96RI1); test: qHTS assay to identify small molecule antagonists of the farnesoid-X-receptor (FXR) signaling pathway (AID 743217; active means well fitted inhibition curve with a large enough effect in the signal ratio in the repeat runs, not every such curve was filed as active; the % refers to the signal ratio)
Method in brief: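 Beta-lactamase reporter under UAS control in HEK 293T cells; compound exposure 16 h at 37 °C in the presence of chenodeoxycholic acid (50 uM final); signal from B/G FRET substrate after 2 h at room temperature.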

[7] = molecular target: Bile acid receptor (Homo sapiens) (UniProt Q96RI1); test: qHTS assay to identify small molecule agonists of the farnesoid-X-receptor (FXR) signaling pathway (AID 743220; active means well fitted activation curve with a large enough effect in the signal ratio in the repeat runs, not every such curve was filed as active; the % refers to the signal ratio)
Method in brief: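 Beta-lactamase reporter under UAS control in GeneBLAzer FXR HEK 293T cells (5000/well) measured with LiveBLAzer FRET substrate after 2 h at room temperature. Compound exposure lasted 16 h at 37C.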

[8] = molecular target: Vitamin D3 receptor (Homo sapiens) (UniProt P11473); test: qHTS assay to identify small molecule agonists of the vitamin D receptor (VDR) signaling pathway (AID 743222; calls by dose curve; further: potency means the concentration at half of the fitted maximal effect)
Method in brief: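 Agonist activity measured in VDR-bla reporter cells. Exposure 16 h, 37C, 5% CO2; detection by B/G FRET substrate, 2 h RT.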

[9] = molecular target: Vitamin D3 receptor (Homo sapiens) (UniProt P11473); test: qHTS assay to identify small molecule antagonists of the vitamin D receptor (VDR) signaling pathway (AID 743223; active means well fitted inhibition curve with a large enough effect in the signal ratio in the repeat runs, not every such curve was filed as active; the % refers to the signal ratio)
Method in brief: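 VDR-bla cells were plated, incubated 4 h at 37C, then given compound and 1alpha,25-dihydroxyvitamin D3 (3 nM final). After 16 h at 37C, LiveBLAzer B/G FRET substrate was added for 2 h at room temperature and fluorescence read.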

Measured: Potency

Peroxisome proliferator-activated receptor delta (Homo sapiens), sequence (Q03181 whole entry, looked up): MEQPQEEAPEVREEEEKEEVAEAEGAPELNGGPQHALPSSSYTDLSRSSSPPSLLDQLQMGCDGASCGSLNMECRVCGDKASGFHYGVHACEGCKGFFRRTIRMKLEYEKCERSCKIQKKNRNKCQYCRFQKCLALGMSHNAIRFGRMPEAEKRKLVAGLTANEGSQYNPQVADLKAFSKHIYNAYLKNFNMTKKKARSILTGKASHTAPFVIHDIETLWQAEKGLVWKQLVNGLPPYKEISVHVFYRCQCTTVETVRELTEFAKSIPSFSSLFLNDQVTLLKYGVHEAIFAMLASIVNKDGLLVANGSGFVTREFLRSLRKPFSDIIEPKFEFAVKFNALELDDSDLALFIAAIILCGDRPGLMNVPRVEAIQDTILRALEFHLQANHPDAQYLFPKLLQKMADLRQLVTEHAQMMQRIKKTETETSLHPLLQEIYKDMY
Bile acid receptor (Homo sapiens), sequence (Q96RI1 whole entry, looked up): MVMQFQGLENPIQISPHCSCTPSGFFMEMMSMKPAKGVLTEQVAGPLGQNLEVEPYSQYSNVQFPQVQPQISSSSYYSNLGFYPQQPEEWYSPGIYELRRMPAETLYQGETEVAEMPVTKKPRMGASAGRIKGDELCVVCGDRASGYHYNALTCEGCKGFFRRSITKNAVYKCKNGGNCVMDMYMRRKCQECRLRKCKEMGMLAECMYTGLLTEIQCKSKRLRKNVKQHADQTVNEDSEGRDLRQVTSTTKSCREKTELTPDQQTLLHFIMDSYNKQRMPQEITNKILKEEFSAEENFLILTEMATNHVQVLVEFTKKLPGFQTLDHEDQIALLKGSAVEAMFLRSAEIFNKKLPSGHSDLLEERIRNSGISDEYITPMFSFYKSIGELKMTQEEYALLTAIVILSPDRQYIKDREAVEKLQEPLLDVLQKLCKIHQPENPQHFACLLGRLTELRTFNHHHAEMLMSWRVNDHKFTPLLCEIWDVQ
Vitamin D3 receptor (Homo sapiens), sequence (P11473 whole entry, looked up): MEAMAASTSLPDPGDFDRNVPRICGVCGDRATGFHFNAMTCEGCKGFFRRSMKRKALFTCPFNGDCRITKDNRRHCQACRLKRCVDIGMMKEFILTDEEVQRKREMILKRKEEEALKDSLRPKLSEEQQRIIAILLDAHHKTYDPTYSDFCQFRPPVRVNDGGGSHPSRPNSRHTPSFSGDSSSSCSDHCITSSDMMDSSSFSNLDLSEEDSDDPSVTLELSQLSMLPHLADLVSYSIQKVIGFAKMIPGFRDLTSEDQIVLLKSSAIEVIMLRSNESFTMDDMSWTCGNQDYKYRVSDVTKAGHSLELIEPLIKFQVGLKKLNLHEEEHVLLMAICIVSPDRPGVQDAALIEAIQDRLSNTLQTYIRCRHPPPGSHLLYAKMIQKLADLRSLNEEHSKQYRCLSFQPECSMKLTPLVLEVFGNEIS

CCn1cc(C(=O)O)c(=O)c2cc(F)c(N3CCNC(C)C3)c(F)c21 (centres undefined)
inactive: [1] | [2] | [3] | [4] | [5]

COC(c1ccccc1)(c1ccccc1)[C@H](Oc1nc(C)cc(C)n1)C(=O)O
inactive: [1] | [2] | [6] | [4] | [7] | [5] | [8]

C[N+]1([O-])CCOCC1
inactive: [1] | [2] | [3] | [4] | [5] | [8] | [9]

CC(=O)OCC1=C(C(=O)O)N2C(=O)[C@@H](NC(=O)Cc3cccs3)[C@H]2SC1
inactive: [1] | [2] | [6] | [4] | [7] | [5] | [8]

CC1=CC(=O)c2ccccc2C1=O
active: [1] 19.5 µM and 26.6 µM | [2] 19.5 µM | [3] 33.5 µM | [4] 24.5 µM

Nc1cc(S(=O)(=O)O)cc2cc(S(=O)(=O)O)cc(O)c12
inactive: [1] | [2] | [6] | [4] | [7] | [5]
active: [8] 24.4 µM

Cc1scc2c1N(C(=O)CN1CCN(C)CC1)c1ccccc1NC2=O
inactive: [1] | [2] | [3] | [6] | [4] | [7] | [5] | [8] | [9]

CCc1ccc(C(c2ccc(CC)cc2)C(Cl)Cl)cc1
inactive: [1] | [2] | [3] | [7] | [5] | [8] | [9]

NC(N)=Nc1nc(CSCC/C(N)=N/S(N)(=O)=O)cs1
inactive: [1] | [2] | [3] | [6] | [4] | [7] | [5] | [8]

CCC(C)(Oc1ccc(C2(c3ccc(OC(C)(CC)C(=O)O)cc3)CCCCC2)cc1)C(=O)O (centres undefined)
inactive: [1] | [2] | [6] | [4] | [7] | [5]

CCN(CC)C(=S)SSC(=S)N(CC)CC
active: [1] 110 nM and 44.7 nM and 150 nM | [2] 123 nM and 39.8 nM and 150 nM | [3] 0.0871 µM | [4] 0.0915 µM | [5] 222 nM and 188 nM

Cc1cc(Cc2cc(C)cc(C(C)(C)C)c2O)c(O)c(C(C)(C)C)c1
active: [1] 17.5 µM and 15.5 µM | [2] 13.9 µM and 15.5 µM | [4] 21.9 µM
inactive: [7] | [5] | [8]

COc1ccc(CCN2CCC(Nc3nc4ccccc4n3Cc3ccc(F)cc3)CC2)cc1
active: [1] 2.81 µM and 7.5 µM | [2] 3.16 µM and 23.7 µM | [4] 2.81 µM and 23.7 µM | [5] 7.07 µM and 29.8 µM
inactive: [7]

CCN(CC)CCOc1ccc(/C(=C(\Cl)c2ccccc2)c2ccccc2)cc1
inactive: [6] | [7] | [8]
active: [1] 35.4 µM and 29.8 µM | [2] 39.7 µM | [4] 35.4 µM and 26.6 µM

O=Nc1ccc(Nc2ccccc2)cc1
active: [1] 43.9 µM and 38.9 µM | [2] 49 µM | [3] 30.9 µM | [4] 55.3 µM and 54.9 µM | [5] 39.1 µM
inactive: [8]

CC[C@]1(O)C[C@@H]2CN(CCc3c([nH]c4ccccc34)[C@@](C(=O)OC)(c3cc4c(cc3OC)N(C)[C@H]3[C@@](O)(C(=O)OC)[C@H](OC(C)=O)[C@]5(CC)C=CCN6CC[C@]43[C@@H]65)C2)C1
inactive: [1] | [2] | [3] | [4] | [5] | [8]

O=C(OCc1ccccc1)c1ccc(O)cc1
inactive: [1] | [2] | [6] | [4] | [7] | [5]

Cc1c(O)cccc1C(=O)N[C@@H](CSc1ccccc1)[C@H](O)CN1C[C@H]2CCCC[C@H]2C[C@H]1C(=O)NC(C)(C)C
inactive: [7]
active: [1] 7.56 µM and 18.8 µM | [2] 15.1 µM and 23.7 µM | [4] 6.74 µM and 26.6 µM | [5] 19 µM and 26.6 µM

NCCCCCC(=O)O
inactive: [1] | [2] | [6] | [4] | [7] | [5] | [8]

CN(C)c1ccc(C(=C2C=CC(=[N+](C)C)C=C2)c2ccccc2)cc1
active: [1] 347 nM and 1.33 µM | [2] 490 nM and 3.35 µM | [4] 437 nM and 2.37 µM | [5] 617 nM and 1.5 µM

C=C(C)C1CC=C(C)C(OC(C)=O)C1 (centres undefined)
inactive: [1] | [2] | [3] | [6] | [4] | [7] | [5] | [8] | [9]

CC(=O)C1=C(C)[C@@H]2C[C@@]3(C1)[C@H](C)CC[C@H]3C2(C)C
inactive: [1] | [2] | [3] | [6] | [7] | [5] | [8]

O=C(O)c1cn(-c2ccc(F)cc2)c2cc(N3CCNCC3)c(F)cc2c1=O
inactive: [1] | [2] | [3] | [4] | [5]

CCCCN(CCO)CCCC
inactive: [1] | [2] | [3] | [6] | [4] | [7] | [5] | [8] | [9]

Clc1ccc2c(c1)C(N1CCNCC1)=Nc1ccccc1O2
2.19 µM (active) and inactive: [2]
active: [1] 27.5 µM and 26.6 µM | [4] 38.9 µM
inactive: [3] | [5]

CCCCCCCCCCCC[N+](C)(C)C
inactive: [6] | [4] | [7] | [5]
active: [1] 54.9 µM and 49 µM | [2] 54.9 µM and 15.5 µM
